In PubChem BioAssay (NCI) one finds growth inhibition data, which are given here for 23 compounds.

Several values for one entry are separate records, joined by “and”; a condition that tells them apart may be missing. Identical values can stand only once. The panel holds about 79,000 compounds, 15% with a hit somewhere; the sample as a whole holds those more often. Unmarked numbers belong to inactive results. Activity calls are given as the source filed them. Rule as the data show it: active = growth inhibition above about 70%; inactive = the rest. Where a SMILES comes first, the peptide text is derived from it.

Experiment [1] can be described thus: NCI Yeast Anticancer Drug Screen. Data for the rad50 strain (AID 155).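 Also: 0% = growth of vehicle-only cultures of the same strain.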 The note with it: S. cerevisiae rad50 strain growth inhibition, active compounds read high; at 50.0 µM unless noted. An outline of the steps: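 A DNA repair-deficient yeast mutant serves as the test organism; compound-induced growth inhibition is calculated against vehicle-treated cells.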
A short description of experiment [2]: NCI Yeast Anticancer Drug Screen. Data for the mec2-1 strain (AID 157). To be noted: S. cerevisiae mec2-1 strain, active compounds read high; at 50.0 µM unless noted. An outline of the steps: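 Readout is yeast growth inhibition, normalised to vehicle-treated controls, in the mec2-1 strain exposed to compound.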
Experiment [3] is described as follows: NCI Yeast Anticancer Drug Screen. Data for the sgs1 mgt1 strain (AID 161).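 Also: 0% = growth of cultures given vehicle only.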 The note with it: S. cerevisiae sgs1 mgt1 strain, active compounds read high; at 50.0 µM unless noted. The procedure, abridged:
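Compounds are added to genetically altered yeast, and growth is compared with cultures given vehicle alone to give percent inhibition.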

Experiment [4] in a line: NCI Yeast Anticancer Drug Screen. Data for the cln2 rad14 strain (AID 165).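 Also: 0% = growth equal to vehicle treated cultures.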 The note with it: S. cerevisiae cln2 rad14 strain, active compounds read high; at 50.0 µM unless noted. The procedure, abridged:
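Relative to vehicle controls, growth inhibition of compound-treated cln2 rad14 yeast was recorded.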

The nature of experiment [5]: NCI Yeast Anticancer Drug Screen. Data for the bub3 strain (AID 167). To be noted: S. cerevisiae bub3 mutant strain, active compounds read high; at 50.0 µM unless noted. An outline of the steps: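 Inhibition values come from growth of compound-treated mutant yeast normalised to vehicle-treated controls.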
Experiment [6] can be described thus: NCI Yeast Anticancer Drug Screen. Data for the mlh1 rad18 strain (AID 175). The note with it: S. cerevisiae mlh1 rad18 strain growth inhibition, active compounds read high; at 50.0 µM unless noted. An outline of the steps: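 Test agents were incubated with a yeast strain of defined genotype (DNA damage repair defect). Inhibition of growth was derived by comparison with vehicle-exposed cultures.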

For `CC1=NN(C(=O)Cc2ccccc2)C(=O)/C1=C\c1ccc(O)cc1`, the growth inhibition was -18.9% in experiment [1]; -36.1% in experiment [2]; -47.4% in experiment [3]; -4.2% in experiment [4]; -13.2% in experiment [5]; -29.2% in experiment [6].

As to `CC(=O)c1cccc(OC(=O)Nc2ccccc2)c1`, the growth inhibition was 6.45% in experiment [1]; -10.2% in experiment [2]; 2.5% in experiment [3]; 4.3% in experiment [4]; -1.45% in experiment [5]; 22.4% in experiment [6].

As for `CC1=C(CCC(=O)O)C(=O)C(CCC(=O)O)C(C)(C)C1` (stereo not drawn), the growth inhibition is 19.4% in experiment [1]; 7.45% in experiment [2]; 13.2% in experiment [3]; 56.6% in experiment [4]; 4.6% in experiment [5]; 8.15% in experiment [6].

For `CCCC(=O)NC1CCCCC1`, the growth inhibition in experiment [1] is -22.2%; in experiment [2] it was 8.05%; in experiment [3], -26.9%; in experiment [4] it was 26.5%; in experiment [5], -24.1%; in experiment [6], -23.1%.

`CC(C)(C)C(=O)/C(=C/C(=O)O)C(C)(C)C`: the growth inhibition was -0.1% in experiment [1]; 10.7% in experiment [2]; 1.25% in experiment [3]; 7.6% in experiment [4]; -0.9% in experiment [5]; -0.95% in experiment [6].

Take `C=CCC1(CN(C)C)CC/C(=C\c2ccc(Cl)cc2)C1=O` (stereo not drawn): the growth inhibition in experiment [1] was 55.2%; in experiment [2], 23.6%; in experiment [3], 59.8%; in experiment [4], 42.2%; in experiment [5] it was 16.3%; in experiment [6], 52.5%.

As for `CCCCCCCCCCCCCCCCCCNC(=S)N/N=C/c1ccccc1[N+](=O)[O-]`, the growth inhibition in experiment [1] was -17.1%; in experiment [2], 2.75%; in experiment [3], -20.1%; in experiment [4], 4.95%; in experiment [5], -13.1%; in experiment [6], -7.65%.

Regarding `COC(=O)C1NC(=O)C(N2C(=O)c3ccccc3C2=O)=CSC1(C)C` (stereo not drawn), the growth inhibition is -15.8% in experiment [1]; -3.05% in experiment [2]; 1.15% in experiment [3]; -11.6% in experiment [4]; -48% in experiment [5]; -7.2% in experiment [6].

Regarding `CCOC(=O)c1c[nH]n(-c2ccccc2)c1=O`, the growth inhibition in experiment [1] is 9.65%; in experiment [2], -3.95%; in experiment [3] it was -4.75%; in experiment [4], -3.15%; in experiment [5], -2.7%; in experiment [6] it was 12.6%.

As to `CNC(=O)CNC(=O)C(NC(=O)CNC(=O)C1CCCN1C(=O)C(C)NC(=O)C(NC(C)=O)C(C)C)C(C)C` (stereo not drawn) (Ac-VAPGVG-NHMe; configuration not given here), the growth inhibition was 0.3% in experiment [1]; -13.9% in experiment [2]; 3.55% in experiment [3]; -6.6% in experiment [4]; -11.7% in experiment [5]; -4.75% in experiment [6].

Take `Cc1cc(C(c2ccccc2)n2c3ccccc3c3ccccc32)cc(C)c1O` (stereo not drawn): the growth inhibition is 6.5% in experiment [1]; 11.3% in experiment [2]; 8.45% in experiment [3]; 0.25% in experiment [4]; -7.55% in experiment [5]; 16.4% in experiment [6].

For the compound `CN(C)c1ccc(Cc2ccc(N(C)C)cc2N)cc1`, the growth inhibition was -0.85% in experiment [1]; 2.2% in experiment [2]; 2.75% in experiment [3]; 10.1% in experiment [4]; -25.2% in experiment [5]; -4.05% in experiment [6].

`Cc1cccc(C2=N/C(=C\c3ccc(N(C)C)cc3)C(=O)O2)c1`: the growth inhibition in experiment [1] is 20.2%; in experiment [2], 6%; in experiment [3] it was 7.7%; in experiment [4], 18.2%; in experiment [5], 3.05%; in experiment [6] it was -6.1%.

In the case of `NC(=O)c1c([N+](=O)[O-])ncn1C1OC(CO)C(O)C1O` (stereo not drawn), the growth inhibition is 20.5% in experiment [1]; -7.75% in experiment [2]; -5.8% in experiment [3]; -12.2% in experiment [4]; 5.8% in experiment [5]; 14.1% in experiment [6].

For the compound `CCC1CC2CC(c3cc4c(cc3OC)N(C)C3C(O)(C(=O)OC)C(OC(C)=O)C5(CC)C=CCN6CCC43C65)c3[nH]c4ccccc4c3CCN(C1)C2` (stereo not drawn), the growth inhibition in experiment [1] was 17.9%; in experiment [2] it was 14.3%; in experiment [3], 28.9%; in experiment [4], 2%; in experiment [5] it was 8.65%; in experiment [6], 43.4%.

On to `CC(=O)OC(C)COc1ccccc1` (stereo not drawn), for which the growth inhibition in experiment [1] is 23.1% and 5.6%; in experiment [2], 1.55% and -10.3%; in experiment [3], 2.05% and -4.55%; in experiment [4], -31.2% and -6.8%; in experiment [5] it was -17.1% and 8.8%; in experiment [6], 15.6% and 15%.

Consider `CC(C)CCCC(C)C1CCC2C3CC=C4CC(OC(=O)Nc5ccc(S(=O)(=O)NC6CCCCC6)cc5)CCC4(C)C3CCC12C` (stereo not drawn), for which the growth inhibition was -1.85% in experiment [1]; -4.35% in experiment [2]; 12.7% in experiment [3]; -38.1% in experiment [4]; -12.4% in experiment [5]; 8.25% in experiment [6].

Regarding `Cc1ccccc1NS(=O)(=O)N1CCCCC1`, the growth inhibition is -11.8% in experiment [1]; -24.4% in experiment [2]; -4.3% in experiment [3]; 18.9% in experiment [4]; 22.1% in experiment [5]; -5.65% in experiment [6].

With `Cc1c2noc1CCCCCCCCCCC2`, the growth inhibition in experiment [1] was 18.9%; in experiment [2], 20%; in experiment [3], 3.6%; in experiment [4] it was -4.15%; in experiment [5] it was -13.7%; in experiment [6], 17.9%.

In the case of `CCOC(=O)c1cc(/C=C/C(C)=C/C(=O)OC)n(C)c1C`, the growth inhibition in experiment [1] is 74.5% (active); in experiment [2] it was 56%; in experiment [3] it was 79.5% (active); in experiment [4] it was 34.5%; in experiment [5], 80.2% (active); in experiment [6] it was 58.5%.

For the compound `COc1ccc(C(OC(=O)Oc2ccccc2)c2ccccc2)cc1` (stereo not drawn), the growth inhibition is -9.1% in experiment [1]; 6.55% in experiment [2]; -6.9% in experiment [3]; -20.1% in experiment [4]; -16.4% in experiment [5]; 7% in experiment [6].

On to `Cc1cc(O)cc(C)c1O`, for which the growth inhibition is 7.05% in experiment [1]; 5.45% in experiment [2]; 2.8% in experiment [3]; -23.4% in experiment [4]; -0.3% in experiment [5]; -7.75% in experiment [6].

For `CN1C(=O)N(C2CCCCC2)C(=O)C(C)(CN2CCCCC2)C1=O` (stereo not drawn), the growth inhibition in experiment [1] was 12.7%; in experiment [2], 14.1%; in experiment [3] it was 12.2%; in experiment [4], 17.6%; in experiment [5], -5.25%; in experiment [6] it was 12.2%.
